# Columns and labels:
# Conditions in all cases: concentration: 1 μM, replicates: in singlicate; n = 1
# MRCKA = system: MRCKA
# MRCKB = system: T1, MRCKB
# T1 construct: gene CDC42BPB
# MST1R = system: MST1R
# MST1 = system: T2, MST1
# T2 construct: gene STK4
# MST2 = system: T3, MST2
# T3 construct: gene STK3
# MST3 = system: T4, MST3
# T4 construct: gene STK24
# MST4 = system: MST4
# MTOR = system: MTOR
# MUSK = system: MUSK
# MYLK2 = system: MYLK2
# MYLK4 = system: MYLK4
# MYLK = system: MYLK
# MYO3A = system: MYO3A
# MYO3B = system: MYO3B
# NDR1 = system: T5, NDR1
# T5 construct: gene STK38
# NDR2 = system: NDR2
# NEK10 = system: NEK10
# NEK11 = system: NEK11
# NEK1 = system: NEK1
# NEK2 = system: NEK2
# 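Note: KINOMEscan kinase panel screen.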
Structure (SMILES),%Inh (MRCKA),%Inh (MRCKB),%Inh (MST1R),%Inh (MST1),%Inh (MST2),%Inh (MST3),%Inh (MST4),%Inh (MTOR),%Inh (MUSK),%Inh (MYLK2),%Inh (MYLK4),%Inh (MYLK),%Inh (MYO3A),%Inh (MYO3B),%Inh (NDR1),%Inh (NDR2),%Inh (NEK10),%Inh (NEK11),%Inh (NEK1),%Inh (NEK2)
Nc1nc(-c2cccnc2)c(-c2ccnc3ccccc23)s1 [GW684083],0%,0%,18%,4%,10%,10%,0%,27%,11%,0%,83%,15%,0%,0%,0%,11%,77%,27%,0%,13%
Cn1ccc2ncnc(Oc3ccc(NC(=O)Nc4cccnc4)c(Cl)c3)c21,0%,0%,15%,12%,0%,10%,0%,0%,7%,0%,0%,0%,0%,1%,0%,14%,0%,0%,0%,0%
O=C(NCCCN1CCCC1=O)c1cnc(NCc2cc(Cl)ccc2Cl)nc1NC1CCNCC1,0%,0%,72%,8%,0%,32%,44%,36%,7%,1%,3%,11%,0%,0%,0%,0%,0%,0%,0%,7%
Cl.c1ccc(Cn2ccc3cc(Nc4ncnc5ccccc45)ccc32)cc1 [GW275568],7%,11%,43%,0%,22%,17%,0%,16%,11%,19%,26%,21%,16%,0%,32%,1%,29%,0%,0%,14%
Cl.O=S(=O)(c1cccc(F)c1)c1ccc(Nc2ncnc3cc(Br)sc23)cc1Cl [GSK306886],18%,9%,20%,0%,9%,2%,0%,12%,8%,3%,9%,3%,22%,0%,8%,1%,0%,1%,32%,5%
C[C@@H]1CCN(C(=O)CO)C[C@@H]1N(C)c1ncnc2[nH]ccc12,0%,100%,21%,12%,0%,11%,0%,55%,0%,2%,0%,3%,0%,0%,6%,14%,48%,0%,0%,0%
Cc1cc(N2CCC(NS(=O)(=O)c3ccc(F)cc3)CC2)nc(Nc2cccc(C#N)c2)n1.O=C(O)C(F)(F)F [GSK1653537],0%,0%,17%,8%,0%,7%,0%,6%,8%,0%,0%,0%,0%,0%,0%,0%,1%,0%,55%,0%
Nc1nccc2scc(-c3ccc4c(c3)CCN4C(=O)Cc3cc(F)ccc3F)c12 [GSK2587663],15%,0%,35%,8%,3%,15%,0%,4%,10%,0%,0%,24%,0%,0%,0%,0%,12%,9%,0%,7%
CC(C)(C)c1ccc(-n2cnc3c(N)ncnc32)cc1 [SKF-97263],0%,3%,17%,13%,18%,0%,0%,15%,0%,0%,3%,8%,1%,8%,0%,0%,0%,0%,0%,0%
Clc1cc(Nc2ncnc3cc[nH]c23)ccc1OCc1ccccn1,0%,8%,37%,12%,48%,28%,0%,0%,13%,11%,9%,17%,24%,20%,14%,0%,0%,0%,5%,0%

# Source: PMC5540273 (PLoS ONE, 2017)
